Laboratory results taken from PubChem BioAssay.
Activity calls are given as the source filed them.

These compounds were tested against NADPH oxidase 2 (Homo sapiens) (UniProt P04839) (assay: NOX2-dependent H2O2 signal modulators, primary screen, NOX inhibitor project, cell-based, HEK293-NOX2, PMA-stimulated, Amplex Red fluorescence (AID 1159; further: test concentration not given here)). Settings: 45 min, higher = more signal, called active from +8 up or from −8 down.
Chain of NADPH oxidase 2 (Homo sapiens) (P04839 whole entry, looked up): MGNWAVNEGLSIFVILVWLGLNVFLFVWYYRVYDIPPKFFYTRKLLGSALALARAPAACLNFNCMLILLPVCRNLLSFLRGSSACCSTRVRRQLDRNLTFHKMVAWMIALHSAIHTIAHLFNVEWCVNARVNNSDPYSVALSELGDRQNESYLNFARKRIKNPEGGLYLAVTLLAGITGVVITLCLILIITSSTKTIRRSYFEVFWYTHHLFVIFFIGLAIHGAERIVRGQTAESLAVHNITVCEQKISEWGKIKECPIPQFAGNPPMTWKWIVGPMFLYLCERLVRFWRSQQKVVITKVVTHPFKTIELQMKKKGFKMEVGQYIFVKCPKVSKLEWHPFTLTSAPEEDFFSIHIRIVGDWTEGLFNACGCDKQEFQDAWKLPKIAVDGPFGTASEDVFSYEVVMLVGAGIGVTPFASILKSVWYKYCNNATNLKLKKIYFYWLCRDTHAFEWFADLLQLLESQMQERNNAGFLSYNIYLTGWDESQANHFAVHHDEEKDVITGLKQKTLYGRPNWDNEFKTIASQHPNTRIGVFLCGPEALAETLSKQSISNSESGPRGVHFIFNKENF

z-score, inactive:
CC(C)C[C@@H]1NC(=O)[C@H](C(C)C)NC(=O)[C@@]23C(=O)N[C@@H](Cc4ccccc4)C2[C@H](C)[C@@]2(C)O[C@H]2C3/C=C/CC/C=C/CNC1=O (stereo not given in full) -0.159
CC1(C)[C@@H]2CC(C(O)C3C=CC4C(=O)N(c5ccccc5)C(=O)C4N3Nc3ccc([N+](=O)[O-])cc3)=C[C@H]1C2 (stereo not given in full) -0.0932
COc1ccccc1CN1C(=O)c2ccccc2[C@@]2(Cc3ccccc3N(CC(C)C)C2=O)[C@@H]1c1ccc(CO)cc1 -0.0964
CC1CC/C=C\[C@H]2OC34C=CCN(C(C)(C)C)C(=O)[C@H]3N(C(C)CO)C(=O)[C@@H]4C2C(=O)O1 (stereo not given in full) 0.499
O=C(NCCO)C1=C[C@H](Oc2ccccc2I)[C@@H](O)[C@H](N(Cc2ccco2)C(=O)Cc2ccccc2)C1 1.34
CN(C)CCCC[C@@H]1NC(=O)[C@H]2C[C@@H](C(=O)NCCCCCCN)[C@@H](c3ccc(O)cc3)N2C1=O 0.277
COC(=O)C(CC#Cc1ccc2c(c1)[C@]1(C(=O)N2)[C@H](c2ccc(OCCO)cc2)N2[C@H](c3ccccc3)[C@H](c3ccccc3)OC(=O)[C@H]2[C@@H]1C(=O)N1CCc2cc(OC)c(OC)cc2C1)C(=O)OC 1.13
[N-]=[N+]=Nc1ccccc1[C@H]1OC(c2ccc(OCCCO)cc2)=N[C@@]1(CCS(=O)(=O)c1ccccc1)C(N)=O 0.178
COC(=O)[C@@]1(Cc2ccc(F)cc2)[C@H]2c3cc(C(=O)N(C)C)n(Cc4ccccc4)c3C[C@H]2CN1C(=O)c1ccccc1 1.01
COc1cc(COC(C)=O)ccc1OC(C)=O -4.55
CN1C(=O)C2C=CC(C(O)C#Cc3ccccc3)N(N3CCCCC3)C2C1=O (stereo not given) -0.23
NC(=O)NCC#Cc1ccc2c(c1)[C@]1(C(=O)N2)[C@H](C(N)=O)[C@H]2C(=O)O[C@H](c3ccccc3)[C@H](c3ccccc3)N2[C@@H]1c1ccc(O)cc1 0.122
CO[C@H]1O[C@H](CO)[C@@H](OC(=O)Nc2ccc(Oc3ccccc3)cc2)[C@H](OC(=O)Nc2ccc3c(c2)OCO3)[C@H]1OC(=O)Nc1ccc2c(c1)OCO2 0.706
CC(C)NC(=O)[C@@H]1c2ccccc2C(=O)N(C2Cc3ccccc3C2)[C@H]1c1ccc(CO)cc1 -0.402
CCCc1cc2c(n1Cc1cc(F)cc(F)c1)C(C)C1CN(C(=O)c3ccccc3)C(C)(C(=O)OC)C21 (stereo not given) -1.69
[N-]=[N+]=Nc1ccccc1[C@@H]1OC(c2ccc(OCCCO)cc2)=N[C@]1(CCS(=O)(=O)c1ccccc1)C(N)=O -1.8
O=C1c2ccccc2[C@](Cc2ccccc2I)(C(=O)NCCN2CCOCC2)[C@H](c2ccc(CO)cc2)N1Cc1ccccc1Cl -0.136
O=C(N1CCCCC1)[C@]1(Cc2ccccc2)N=C(c2ccc(OCCCO)cc2)O[C@@H]1c1ccccc1 -2.82
CC(=O)NCCCC[C@@H]1NC(=O)[C@H]2C[C@@H](C(=O)NCCCCCCNC(=O)CS)[C@@H](c3ccc(O)cc3)N2C1=O 0.294
O=C(CS)NCCCCCCNC(=O)[C@@H]1C[C@@H]2C(=O)NCC(=O)N2[C@@H]1c1cccc(OCCO)c1 1.54
CC[C@@H]1C=C(C(=O)O)[C@H](c2ccc(Br)cc2)N1S(=O)(=O)c1ccc(C)cc1 0.451
CCOC(=O)C[C@H]1[C@H](OC(=O)c2ccccc2-c2ccccc2)[C@@H](NC(=O)CC(C)C)c2cc(OCCCO)ccc2N1C(=O)Cc1ccc(OC)cc1 -0.234
CCCC[C@@H]1C[C@H]1[C@@H](NC(=O)c1cccs1)c1ccc(-c2ccccc2)cc1 -0.939
COc1ccc(-c2cc3c(c(-c4ccc(Oc5ccccc5)cc4)n2)[Si](C(C)C)(C(C)C)OC3)cn1 0.476
CC(C)C(=C=CC[C@@H](O)c1ccc(OCCO)cc1)C[C@@H](O)COCc1ccccc1 -2.13

Each compound was assayed against NADPH oxidase 4 (Homo sapiens) (UniProt Q9NPH5) (assay: NOX4-dependent H2O2 signal modulators, primary screen, NOX inhibitor project, cell-based, HEK293-NOX4, tetracycline-induced, Amplex Red fluorescence (AID 1160)). Settings: 45 min, higher = more signal, called active from +8 up or from −8 down.
Chain of NADPH oxidase 4 (Homo sapiens) (Q9NPH5 whole entry, looked up): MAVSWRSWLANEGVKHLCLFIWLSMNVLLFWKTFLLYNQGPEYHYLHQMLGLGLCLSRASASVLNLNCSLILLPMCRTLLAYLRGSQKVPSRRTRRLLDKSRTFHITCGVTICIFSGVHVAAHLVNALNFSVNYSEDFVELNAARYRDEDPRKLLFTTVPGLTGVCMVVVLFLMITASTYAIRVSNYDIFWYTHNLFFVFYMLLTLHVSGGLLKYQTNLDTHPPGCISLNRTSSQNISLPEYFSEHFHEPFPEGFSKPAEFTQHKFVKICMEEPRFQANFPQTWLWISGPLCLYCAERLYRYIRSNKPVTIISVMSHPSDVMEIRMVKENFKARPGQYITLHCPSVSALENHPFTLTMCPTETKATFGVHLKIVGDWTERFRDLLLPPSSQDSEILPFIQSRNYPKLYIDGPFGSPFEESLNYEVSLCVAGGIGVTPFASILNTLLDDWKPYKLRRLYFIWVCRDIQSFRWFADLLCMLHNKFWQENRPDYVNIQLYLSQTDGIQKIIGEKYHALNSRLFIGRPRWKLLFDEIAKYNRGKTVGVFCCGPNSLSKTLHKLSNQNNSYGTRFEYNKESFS

z-score, inactive:
CCC(CC)C(O)C1C=CC2C(=O)NC(=O)C2N1Nc1ccc(Cl)cc1Cl (stereo not given) -4.41
C=C(CCCC)/C(=C/C[C@@H](OC(=O)c1ccncc1)c1ccc(OCCO)cc1)c1cc(C(=O)OC)ccc1OC -0.665
CO[C@H]1O[C@H](CO)[C@@H](OC(=O)Nc2cccc(F)c2)[C@H](OC(=O)Nc2ccccc2)[C@@H]1OC(=O)Nc1ccccc1 -0.322
C=C(COC)C(=O)CC[C@@H](OC(C)=O)c1ccc(CO)o1 0.0844
COC(=O)[C@H](Cc1ccccc1)N1CC2=C[C@@H](C3CC3)n3c(=O)n(C)c(=O)n3[C@H]2[C@@H]1[C@@H](O)Cc1ccccc1 -0.218
C=C[C@H](CO[Si](CC)(CC)CC)N(Cc1ccc(OC(C)=O)c(OC)c1)S(=O)(=O)c1ccc(Br)cc1 -0.928
C=CCOC(=O)[C@H]1[C@@H]2C(=O)O[C@@H](c3ccccc3)[C@@H](c3ccccc3)N2[C@@H](c2ccc(OCCOC(=O)[C@H]3C[C@H]4C(=O)N[C@@H](CCCCNC(C)=O)C(=O)N4[C@H]3c3ccc(O)cc3)cc2)[C@]12C(=O)Nc1ccc(I)cc12 0.823
CC(C)C(O)C1C=CC2C(=O)NC(=O)C2N1Nc1ccc(Cl)cc1Cl (stereo not given) -4.39
COc1ccc([Si](C)(C)[C@H]2[C@H](CCO)O[C@@]3(C(=O)N(Cc4ccc(N(C=O)c5ccccc5)cc4)c4ccccc43)[C@@H]2C)cc1 0.859
CC(C)C(O)C1C=CC2C(=O)N(c3ccccc3)C(=O)C2N1Nc1ccc([N+](=O)[O-])cc1 (stereo not given) -1.82
CC(C)C[C@@H]1NC(=O)[C@H](C(C)C)NC(=O)[C@@]23C(=O)N[C@@H](Cc4ccccc4)C2[C@H](C)[C@@]2(C)O[C@H]2C3/C=C/CC/C=C/CNC1=O (stereo not given in full) 0.338
CC1(C)[C@@H]2CC(C(O)C3C=CC4C(=O)N(c5ccccc5)C(=O)C4N3Nc3ccc([N+](=O)[O-])cc3)=C[C@H]1C2 (stereo not given in full) -1.02
COc1ccccc1CN1C(=O)c2ccccc2[C@@]2(Cc3ccccc3N(CC(C)C)C2=O)[C@@H]1c1ccc(CO)cc1 0.11
CC1CC/C=C\[C@H]2OC34C=CCN(C(C)(C)C)C(=O)[C@H]3N(C(C)CO)C(=O)[C@@H]4C2C(=O)O1 (stereo not given in full) -0.812
O=C(NCCO)C1=C[C@H](Oc2ccccc2I)[C@@H](O)[C@H](N(Cc2ccco2)C(=O)Cc2ccccc2)C1 0.254
CN(C)CCCC[C@@H]1NC(=O)[C@H]2C[C@@H](C(=O)NCCCCCCN)[C@@H](c3ccc(O)cc3)N2C1=O 0.236
COC(=O)C(CC#Cc1ccc2c(c1)[C@]1(C(=O)N2)[C@H](c2ccc(OCCO)cc2)N2[C@H](c3ccccc3)[C@H](c3ccccc3)OC(=O)[C@H]2[C@@H]1C(=O)N1CCc2cc(OC)c(OC)cc2C1)C(=O)OC 0.632
[N-]=[N+]=Nc1ccccc1[C@H]1OC(c2ccc(OCCCO)cc2)=N[C@@]1(CCS(=O)(=O)c1ccccc1)C(N)=O 0.067
COC(=O)[C@@]1(Cc2ccc(F)cc2)[C@H]2c3cc(C(=O)N(C)C)n(Cc4ccccc4)c3C[C@H]2CN1C(=O)c1ccccc1 0.734
COc1cc(COC(C)=O)ccc1OC(C)=O -0.433
CN1C(=O)C2C=CC(C(O)C#Cc3ccccc3)N(N3CCCCC3)C2C1=O (stereo not given) 0.191
NC(=O)NCC#Cc1ccc2c(c1)[C@]1(C(=O)N2)[C@H](C(N)=O)[C@H]2C(=O)O[C@H](c3ccccc3)[C@H](c3ccccc3)N2[C@@H]1c1ccc(O)cc1 -0.519
CO[C@H]1O[C@H](CO)[C@@H](OC(=O)Nc2ccc(Oc3ccccc3)cc2)[C@H](OC(=O)Nc2ccc3c(c2)OCO3)[C@H]1OC(=O)Nc1ccc2c(c1)OCO2 -1.65
CC(C)NC(=O)[C@@H]1c2ccccc2C(=O)N(C2Cc3ccccc3C2)[C@H]1c1ccc(CO)cc1 0.0797
CCCc1cc2c(n1Cc1cc(F)cc(F)c1)C(C)C1CN(C(=O)c3ccccc3)C(C)(C(=O)OC)C21 (stereo not given) -2.91
[N-]=[N+]=Nc1ccccc1[C@@H]1OC(c2ccc(OCCCO)cc2)=N[C@]1(CCS(=O)(=O)c1ccccc1)C(N)=O 2.14
O=C1c2ccccc2[C@](Cc2ccccc2I)(C(=O)NCCN2CCOCC2)[C@H](c2ccc(CO)cc2)N1Cc1ccccc1Cl 0.707
O=C(N1CCCCC1)[C@]1(Cc2ccccc2)N=C(c2ccc(OCCCO)cc2)O[C@@H]1c1ccccc1 -1.37
CC(=O)NCCCC[C@@H]1NC(=O)[C@H]2C[C@@H](C(=O)NCCCCCCNC(=O)CS)[C@@H](c3ccc(O)cc3)N2C1=O -0.187
O=C(CS)NCCCCCCNC(=O)[C@@H]1C[C@@H]2C(=O)NCC(=O)N2[C@@H]1c1cccc(OCCO)c1 0.845
CC[C@@H]1C=C(C(=O)O)[C@H](c2ccc(Br)cc2)N1S(=O)(=O)c1ccc(C)cc1 -0.117
CCOC(=O)C[C@H]1[C@H](OC(=O)c2ccccc2-c2ccccc2)[C@@H](NC(=O)CC(C)C)c2cc(OCCCO)ccc2N1C(=O)Cc1ccc(OC)cc1 1.21
CCCC[C@@H]1C[C@H]1[C@@H](NC(=O)c1cccs1)c1ccc(-c2ccccc2)cc1 -0.827
COc1ccc(-c2cc3c(c(-c4ccc(Oc5ccccc5)cc4)n2)[Si](C(C)C)(C(C)C)OC3)cn1 0.412
CC(C)C(=C=CC[C@@H](O)c1ccc(OCCO)cc1)C[C@@H](O)COCc1ccccc1 -0.915
